Source: PubChem BioAssay (NCATS)
Records with an inconclusive call do not appear. Activity calls are given as the source filed them. Unless noted, calls come from the whole dose curve; as a rule, active = well fitted curve in the direction sought with a large enough effect; inconclusive = small, poorly fitted or top-dose-only effect, or another doubt; inactive = no such curve, though single readings can be large; an effect the other way counts as inactive or inconclusive.

Columns and labels:
[1] = target: D(1A) dopamine receptor (Homo sapiens) (UniProt P21728); assay: HTS Assay for Allosteric Agonists of the Human D1 Dopamine Receptor: Primary Screen for Potentiators (AID 488982); conditions: HEK293 T-REx D1 inducible cells, calcium flux, kinetic fluorescence; series mostly up to 8.37 µM; note: potency is the fitted concentration of half-maximal effect
D(1A) dopamine receptor (Homo sapiens), sequence (P21728 whole entry, looked up): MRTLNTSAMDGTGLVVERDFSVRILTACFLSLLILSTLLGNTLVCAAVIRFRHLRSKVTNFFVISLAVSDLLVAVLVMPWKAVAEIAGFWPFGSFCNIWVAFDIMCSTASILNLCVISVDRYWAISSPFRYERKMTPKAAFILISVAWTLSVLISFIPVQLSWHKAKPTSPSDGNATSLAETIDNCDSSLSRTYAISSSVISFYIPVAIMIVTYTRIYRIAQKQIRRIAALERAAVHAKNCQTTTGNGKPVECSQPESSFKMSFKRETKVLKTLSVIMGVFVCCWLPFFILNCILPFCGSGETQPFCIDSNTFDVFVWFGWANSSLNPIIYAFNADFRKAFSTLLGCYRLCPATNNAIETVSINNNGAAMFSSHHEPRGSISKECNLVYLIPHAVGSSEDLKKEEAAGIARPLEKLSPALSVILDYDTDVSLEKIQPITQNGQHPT
How it was run: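 Tetracycline-induced HEK293 T-REx cells force-coupled to calcium signalling were incubated overnight at 30 C and dye-loaded at room temperature. Calcium flux over 180 s after compound addition flagged agonists; a further 180 s read after EC20 dopamine flagged potentiators.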

[2] = target: D(1A) dopamine receptor (Homo sapiens) (UniProt P21728); assay: HTS Assay for Allosteric Agonists of the Human D1 Dopamine Receptor: Primary Screen for Antagonists (AID 488983); conditions: D1 receptor cell assay, antagonist mode, qHTS titration; series mostly up to 41.8 µM;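 note: calcium flux response to an EC80 dopamine challenge measured with no-wash dye; nearly all actives have a fitted effect of over 65% in size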; note: potency is the fitted concentration of half-maximal effect
How it was run: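 Calcium-flux read-out in inducible HEK293 T-REx cells expressing D1, dye-loaded 30–90 min at room temperature. Kinetic reads: 180 s after compound (agonist phase), then 180 s after an EC80 dopamine challenge.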

[3] = target: ATPase family AAA domain-containing protein 5 (Homo sapiens) (UniProt Q96QE3); assay: Validation screen for small molecules that inhibit ELG1-dependent DNA repair in human embryonic kidney (HEK293T) cells expressing luciferase-tagged ELG1 (AID 493107); conditions: HEK293T ELG1-luciferase level, luminescence, 5-fluorouridine co-treatment, 16 h; series mostly up to 46.1 µM; note: nearly all actives have a fitted effect of over 70% in size; note: potency is the fitted concentration of half-maximal effect
ATPase family AAA domain-containing protein 5 (Homo sapiens), sequence (Q96QE3 whole entry, looked up, the tested form may be a part): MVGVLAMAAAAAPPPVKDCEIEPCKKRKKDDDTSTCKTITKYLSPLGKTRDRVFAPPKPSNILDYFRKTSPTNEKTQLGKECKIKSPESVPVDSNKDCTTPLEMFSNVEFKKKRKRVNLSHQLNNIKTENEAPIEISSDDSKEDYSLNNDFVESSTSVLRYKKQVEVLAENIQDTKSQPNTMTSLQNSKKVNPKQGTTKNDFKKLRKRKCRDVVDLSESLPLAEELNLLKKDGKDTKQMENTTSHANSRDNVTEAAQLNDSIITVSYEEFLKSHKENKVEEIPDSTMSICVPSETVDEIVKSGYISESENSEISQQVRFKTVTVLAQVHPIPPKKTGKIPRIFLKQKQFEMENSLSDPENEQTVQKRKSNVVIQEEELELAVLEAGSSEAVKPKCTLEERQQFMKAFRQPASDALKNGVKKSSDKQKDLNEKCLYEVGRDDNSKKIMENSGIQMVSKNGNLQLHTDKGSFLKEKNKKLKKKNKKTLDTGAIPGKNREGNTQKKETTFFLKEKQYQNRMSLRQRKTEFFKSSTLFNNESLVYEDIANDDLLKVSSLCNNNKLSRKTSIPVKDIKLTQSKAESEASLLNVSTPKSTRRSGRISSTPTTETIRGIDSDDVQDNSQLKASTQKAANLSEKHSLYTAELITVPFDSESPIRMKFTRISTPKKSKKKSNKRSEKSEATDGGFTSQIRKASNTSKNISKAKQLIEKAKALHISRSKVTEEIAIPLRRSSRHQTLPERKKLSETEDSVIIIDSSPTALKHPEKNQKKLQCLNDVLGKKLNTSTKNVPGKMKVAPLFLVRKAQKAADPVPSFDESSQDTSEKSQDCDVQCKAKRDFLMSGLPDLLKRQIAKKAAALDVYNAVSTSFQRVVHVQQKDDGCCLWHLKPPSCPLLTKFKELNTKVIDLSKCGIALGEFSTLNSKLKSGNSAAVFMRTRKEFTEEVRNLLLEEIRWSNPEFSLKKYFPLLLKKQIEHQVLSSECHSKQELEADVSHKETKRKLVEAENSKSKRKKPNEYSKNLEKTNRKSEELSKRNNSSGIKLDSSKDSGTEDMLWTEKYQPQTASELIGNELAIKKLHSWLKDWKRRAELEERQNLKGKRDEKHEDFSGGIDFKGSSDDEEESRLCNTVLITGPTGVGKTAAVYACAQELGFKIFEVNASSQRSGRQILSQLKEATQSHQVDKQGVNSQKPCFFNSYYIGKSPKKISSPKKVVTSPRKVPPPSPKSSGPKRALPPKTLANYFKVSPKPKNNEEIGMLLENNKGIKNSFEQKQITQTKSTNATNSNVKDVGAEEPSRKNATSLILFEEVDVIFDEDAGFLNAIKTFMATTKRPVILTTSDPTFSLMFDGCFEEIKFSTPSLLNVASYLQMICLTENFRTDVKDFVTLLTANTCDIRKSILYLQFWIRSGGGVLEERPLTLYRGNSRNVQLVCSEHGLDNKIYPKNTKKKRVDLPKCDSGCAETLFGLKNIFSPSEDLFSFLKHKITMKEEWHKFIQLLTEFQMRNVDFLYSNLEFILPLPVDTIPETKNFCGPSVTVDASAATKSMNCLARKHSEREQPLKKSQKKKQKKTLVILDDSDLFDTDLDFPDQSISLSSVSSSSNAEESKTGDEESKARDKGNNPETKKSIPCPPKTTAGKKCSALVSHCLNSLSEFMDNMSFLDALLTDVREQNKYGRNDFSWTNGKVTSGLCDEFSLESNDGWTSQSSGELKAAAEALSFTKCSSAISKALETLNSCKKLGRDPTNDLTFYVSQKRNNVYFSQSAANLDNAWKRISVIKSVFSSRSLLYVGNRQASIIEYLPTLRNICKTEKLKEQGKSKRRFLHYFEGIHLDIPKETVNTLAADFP
How it was run: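 Luciferase read-out, ONE-Glo, 30 min at room temperature, follows 16 h co-exposure at 37 C of compound and the DNA-damaging agent 5-fluorouridine. Cells: HEK293T with ELG1-luciferase fusion, 2,000 per well, DMSO as vehicle.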

[4] = target: Thyrotropin-releasing hormone receptor (Homo sapiens) (UniProt P34981); assay: qHTS for Small Molecule Agonists and Allosteric Enhancers of Human TRH Receptor: Validation Screen for Agonists (AID 493127;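 active = calcium activation more than 3 SD above the typical response in the agonist read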;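 note: intracellular calcium rise by fluo-8 fluorescence before TRH EC20 addition; 0% is about no effect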); conditions: TRH receptor agonist cell assay; at 2 µM; stronger effect = higher value
Thyrotropin-releasing hormone receptor (Homo sapiens), sequence (P34981 whole entry, looked up): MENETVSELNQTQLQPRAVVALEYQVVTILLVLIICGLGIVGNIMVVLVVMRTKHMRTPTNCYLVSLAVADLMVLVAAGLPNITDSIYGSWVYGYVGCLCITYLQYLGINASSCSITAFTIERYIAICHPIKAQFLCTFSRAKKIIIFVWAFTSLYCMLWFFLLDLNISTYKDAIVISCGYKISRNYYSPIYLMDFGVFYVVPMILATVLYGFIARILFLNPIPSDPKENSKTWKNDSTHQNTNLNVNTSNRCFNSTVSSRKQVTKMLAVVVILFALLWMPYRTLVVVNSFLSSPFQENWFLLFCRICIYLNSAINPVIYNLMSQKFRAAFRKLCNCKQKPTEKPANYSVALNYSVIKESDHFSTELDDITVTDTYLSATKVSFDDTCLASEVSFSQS
How it was run: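 Compound-evoked intracellular calcium release in fluo-8-loaded TRHR cells, read kinetically on FDSS (Ex 480/Em 530, 1 s/cycle) after 23 nL pintool transfer. Agonist phase preceded 10 nM TRH EC20 addition.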

[5] = Nrf2 qHTS screen for inhibitors: Validation (AID 493153; active = well fitted inhibition curve with a large enough effect in the main read-out, with a control signal flat, not every such curve was filed as active); conditions: A549 ARE-Fluc reporter, 18-24 h; Potency: luciferase luminescence; viability change: measured here: cytotoxicity max response; luciferase luminescence, at 46.1 µM (top of the series)
How it was run: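 Concentration-response on A549 ARE_Fluc reporter cells exposed 18-24 h at 37 C, 5% CO2. Cytotoxicity read first by CellTiter-Fluor fluorescence (Ex 405/Em 525), then Nrf2 inhibition by BugLite luminescence after 15 min.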

[6] = qHTS for Inhibitors of Cell Surface uPA Generation: Validation Assay (AID 493164); conditions: mouse cells, plasminogen activation; series mostly up to 38.3 µM;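 note: RAW 264.7 macrophage cells exposed to compound for 18 h; 0% is about no effect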
How it was run: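 ATP-Lite luminescence read-out: ATP remains high when uPA activity-dependent LF translocation into the cytoplasm is blocked. RAW 264.7 cells, 18 h compound exposure at 37 C; 7-point titration, 2.45 nM to 38.3 uM final.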

[7] = target: Galactokinase (Homo sapiens) (UniProt P51570); assay: qHTS Validation Assay for Inhibitors of Human Galactokinase (GALK) (AID 493189); conditions: purified human GALK enzyme activity, qHTS 7-point titration; series mostly up to 57.5 µM; note: 0% is about no effect
Galactokinase (Homo sapiens), sequence (P51570 whole entry, looked up): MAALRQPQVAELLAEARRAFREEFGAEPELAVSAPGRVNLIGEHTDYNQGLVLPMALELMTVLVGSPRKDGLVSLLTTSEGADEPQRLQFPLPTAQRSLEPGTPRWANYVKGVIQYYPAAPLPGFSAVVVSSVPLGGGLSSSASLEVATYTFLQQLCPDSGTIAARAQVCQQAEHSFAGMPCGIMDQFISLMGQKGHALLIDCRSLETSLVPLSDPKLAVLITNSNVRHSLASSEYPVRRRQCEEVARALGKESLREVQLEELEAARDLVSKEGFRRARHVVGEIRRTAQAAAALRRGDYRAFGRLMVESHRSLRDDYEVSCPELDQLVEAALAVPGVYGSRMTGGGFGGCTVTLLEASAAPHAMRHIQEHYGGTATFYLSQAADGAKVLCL
How it was run: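 GALK (5 nM) with 35 uM ATP and 100 uM galactose in HEPES pH8.0, MgCl2, NaCl, DTT, BSA; 1 h at room temperature. Residual ATP read by Kinase-Glo Plus luminescence after 10 min.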

[8] = Validation screen for small molecules that induce genotoxicity in human embryonic kidney (HEK293T) cells expressing luciferase-tagged ELG1 (AID 493106); conditions: luminescence; series mostly up to 46.1 µM; note: 0% is about no effect
How it was run: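 ELG1-luciferase reporter readout (ONE-Glo, 30 min, room temperature) after 16 hr compound treatment at 37 °C of HEK293T cells at 2,000 per well. Rising luminescence flags genotoxic stress.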

COc1cccc(OC)c1OCCNCC1COc2ccccc2O1 (stereo not drawn)
active: Potency [2] 316 nM
inactive: Potency [1] | Potency [3] | activation [4] -3.69% | Potency [5] | outcome [6] | Potency [7]
4.98%: viability change [5]

O=C1NC(=O)/C(=C/c2ccc3nccnc3c2)S1
inactive: Potency [1] | Potency [2] | outcome [6]

O=C(O)c1cc(=O)c2c(Cl)cc(Cl)cc2[nH]1
-1.84%: viability change [5]
inactive: Potency [1] | Potency [2] | Potency [3] | activation [4] 1.56% | Potency [5] | outcome [6] | Potency [7]

O=C(c1ccc(OCCCc2cnc[nH]2)cc1)C1CC1
-3.26%: viability change [5]
inactive: Potency [1] | Potency [2] | Potency [5] | outcome [6]

CNCC[C@H](Oc1ccc(C(F)(F)F)cc1)c1ccccc1
1.58%: viability change [5]
inactive: Potency [1] | Potency [8] | Potency [3] | activation [4] 14.1% | Potency [5] | outcome [6] | Potency [7]

O=c1[nH]c2cc([N+](=O)[O-])c([N+](=O)[O-])cc2[nH]c1=O
0.435%: viability change [5]
inactive: Potency [1] | Potency [2] | Potency [3] | activation [4] 1.31% | Potency [5] | outcome [6] | Potency [7]

CCCC1(C)C(C#N)(C#N)C1(C#N)C#N
active: Potency [3] 16400 nM
inactive: Potency [1] | Potency [2] | outcome [6]

O=c1[nH]c2cc(C(F)(F)F)ccc2n1-c1cc(C(F)(F)F)ccc1O
-2.14%: viability change [5]
inactive: Potency [1] | Potency [8] | Potency [3] | activation [4] 1.88% | Potency [5] | outcome [6] | Potency [7]

COc1ccc(NC(=O)/C=C/c2ccc(Cl)cc2)cc1
inactive: Potency [1] | Potency [2] | activation [4] 1.19% | Potency [5] | outcome [6] | Potency [7]
-1.36%: viability change [5]

Nc1nc(SCc2ccc([N+](=O)[O-])cc2)c2ncn([C@@H]3O[C@H](CO)[C@@H](O)[C@H]3O)c2n1
12.2%: viability change [5]
active: Potency [3] 146 nM
inactive: Potency [1] | Potency [2] | Potency [5] | outcome [6]

CN1CC(=O)N/C1=N/C(=O)Nc1cccc(Cl)c1
inactive: Potency [1] | Potency [2] | Potency [5] | outcome [6]
-1.94%: viability change [5]

Cc1cc(NC(=O)Nc2ccc3c(ccn3C)c2)sn1
3.91%: viability change [5]
inactive: Potency [1] | activation [4] 0.625% | Potency [5] | outcome [6] | Potency [7]

CNc1ncnc2c1ncn2[C@@H]1O[C@H](CO)[C@@H](O)[C@H]1O
inactive: Potency [1] | Potency [2] | Potency [3] | Potency [5] | outcome [6]
-0.614%: viability change [5]

Oc1cc(O)cc(/C=C/c2ccc(O)c(O)c2)c1
active: Potency [1] 580 nM
inactive: Potency [2] | activation [4] 0.938% | outcome [6] | Potency [7]

NC(=S)NCCC[C@H](N)C(=O)O
inactive: Potency [2] | Potency [8] | Potency [3] | Potency [5] | outcome [6]
2.08%: viability change [5]
